Source: PubChem (several laboratories)
MEX-5 binding: C. elegans MEX-5 TCR-2 RNA binding activity; 0.38% of 300,000 active; MEX-5/FITC-TCR2 RNA binding, fluorescence polarization; hits give low values; Q9XUB2; activity score (negative = inhibition of binding), % at 10 µM;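 active = inhibition past about -25% in most replicates, and total fluorescence under double the plate's negative control median, limit read from the data; inconclusive = replicates evenly split on the limit, or fluorescence at least double controls; inactive = too little inhibition in most replicates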
MCL1 BIM primary: disrupts human MCL1 binding to BIM-BH3 peptide; Q07820; inhibition, % at 10.9 µM; AID 2057; GST-MCL1 / FITC-Bim-BH3 fluorescence polarization; 0.68% of 320,000 active;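 active = inhibition above the mean inhibition of all tested compounds plus 3 SD, set per campaign, cut at about 40% in these data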;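 note: higher means more loss of mP so more displacement of Bim peptide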
Target sequence (Q07820 whole entry, looked up): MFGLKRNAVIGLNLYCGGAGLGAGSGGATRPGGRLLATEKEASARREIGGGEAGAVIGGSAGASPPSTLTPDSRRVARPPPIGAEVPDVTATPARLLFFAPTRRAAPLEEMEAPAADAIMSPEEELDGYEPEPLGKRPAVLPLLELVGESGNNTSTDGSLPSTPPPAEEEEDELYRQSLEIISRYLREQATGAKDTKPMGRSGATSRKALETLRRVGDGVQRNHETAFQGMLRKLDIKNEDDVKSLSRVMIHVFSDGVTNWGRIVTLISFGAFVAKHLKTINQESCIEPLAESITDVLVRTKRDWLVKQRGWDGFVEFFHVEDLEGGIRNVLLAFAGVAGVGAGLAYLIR
IDE cell inh: cellular human IDE inhibition. P14735. HEK cells, FAbetaB cleavage, fluorescence polarization. inhibition, % at 5.59 µM. 0.41% of 320,000 active;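 active = percent inhibition above the average of all tested compounds plus 3 SD, set per screening campaign, cut at about 16% in these data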;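 note: IDE supplied by intact live HEK cells; FP after avidin binding of uncleaved biotin substrate so inhibition keeps polarization high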
Bcl-xL primary: inhibitors of human Bcl-xL. GST-Bcl-xL / FITC-Bim BH3 peptide fluorescence polarization. Q07817. 0.7% of 320,000 active. inhibition, % at 10.9 µM;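 active = inhibition above the mean of all tested compounds plus 3 SD, cutoff set per campaign, cut at about 30% in these data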;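 note: inhibitors lower millipolarization by displacing the labeled peptide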
Target sequence (Q07817 whole entry, looked up): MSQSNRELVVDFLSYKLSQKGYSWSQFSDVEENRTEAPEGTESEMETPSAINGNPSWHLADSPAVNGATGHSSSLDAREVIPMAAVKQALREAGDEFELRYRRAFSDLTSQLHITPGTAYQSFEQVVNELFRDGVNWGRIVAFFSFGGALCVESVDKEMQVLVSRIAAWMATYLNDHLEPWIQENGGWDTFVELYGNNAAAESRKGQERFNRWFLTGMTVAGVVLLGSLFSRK
IDE act: IDE (human) activation, cell-based | activation, % at 5.96 µM | HEK cells, FAbeta-B cleavage, fluorescence polarization; 0% vehicle, 100% cell-free pure enzyme wells | P14735 | 0.073% of 340,000 active;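 active = activation above the mean of all tested compounds plus 3 SD, set per screening campaign, cut at about 17% in these data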
GLD-1 RNA inh: GLD-1-TGE RNA interaction inhibition (C. elegans); Q17339; inhibition, % at 5.96 µM; AID 2280; 0.44% of 320,000 active; purified GLD-1 + fluorescein TGE RNA, fluorescence polarization;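 active = percent inhibition above a per-plate cutoff, the plate mean of test compounds plus 3 SD, cut at about 30% in these data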
IDE inh confirm: cellular human IDE inhibition, confirmation; HEK cells, FAbetaB cleavage, fluorescence polarization; shares compounds with IDE cell inh; inhibition, % at 5.59 µM; 51% of 1,200 active;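 active = mean inhibition across triplicate wells above the cutoff set by the earlier primary insulin-degrading enzyme screen, cut at about 16% in these data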
HEK cytotox: counter-screen for IDE inhibitors: cytotoxicity in HEK cells. shares compounds with IDE cell inh. HEK293 cytotoxicity, ATP luminescence. inhibition, % at 5.59 µM. 28% of 1,200 active; in the data active = inhibition above about 22%
Of the large screens only hits and unclear results are named; the others gave an inactive call (follow-up assays come after a bar, where shown). An excerpt weighted towards active compounds, which were near 1.5% of everything screened.

O=C(O)CCCN1C(=O)c2cccc3cccc(c23)C1=O	none
CC(C)(C)OC1NS(=O)(=O)OCC1NCOC(Cl)(Cl)Cl (stereo not given)	none
COC(=O)c1ccc(/C=C/C(=O)OCC(=O)NCc2cccs2)cc1	none (no result: MEX-5 binding, MCL1 BIM primary, Bcl-xL primary)
CC(=Nc1cccc(O)c1)c1sc2ccccc2c1O	IDE cell inh 27.2 | IDE inh confirm 64.8 | HEK cytotox inactive
CCN(CC)c1ccc(/C=C2\C(=N)N3N=C(CC(=O)N4CCOCC4)SC3=NC2=O)cc1	IDE cell inh 19.9 | IDE inh confirm 36.5 | HEK cytotox inactive
N#C/C(=C\c1ccccn1)c1nc2ccccc2s1	IDE cell inh 28 | IDE inh confirm 46 | HEK cytotox inactive
Cc1ccccc1NC(=S)N(CCN1CCOCC1)Cc1ccccc1F	none
CCCSc1nnc(NC(=O)CSc2sc3c(O)cc(=O)[nH]c3c2C#N)s1	none
COc1ccccc1NC(=O)CSc1nnc(Cc2cc(=O)[nH]c(=O)[nH]2)n1-c1ccccc1	IDE cell inh 19 | IDE inh confirm inactive | HEK cytotox inactive
CNC(=S)Nc1cccc(-c2cnc3ccccc3n2)c1	none
COc1ccc(C(=O)N/C(=C/c2cccs2)C(=O)NN)cc1OC	IDE cell inh 22 | IDE inh confirm inactive | HEK cytotox inactive
O=C(CSc1nnc(CCCOc2ccc(Cl)cc2Cl)o1)Nc1ccc(C(=O)O)cc1	IDE cell inh 18 | IDE inh confirm inactive | HEK cytotox inactive
Cc1ccnc(Nc2nc(-c3ccc(F)cc3)cs2)c1	none
COc1ccc(N2CCN(c3ncnc4c3[nH]c3ccccc34)CC2)cc1	IDE cell inh 34.9 | IDE inh confirm 41.6 | HEK cytotox 63.9
CSc1ccc(C2C(C#N)=C(N)Oc3c2ccc(=O)c2c(C)oc(C)c32)cc1 (stereo not given)	IDE cell inh 30 | IDE inh confirm 109 | HEK cytotox 25
CSc1ccc(/C=C2\C(=N)N3N=C(CC(=O)N4CCOCC4)SC3=NC2=O)cc1	none
C=CCn1c(=O)/c(=C/c2ccc(O)cc2)s/c1=C(/C#N)c1nnc2n1CCCCC2	IDE cell inh 102.3 (no result: MEX-5 binding) | IDE inh confirm 88.4 | HEK cytotox inactive
COc1ccc(N/C=C(\C#N)S(=O)(=O)c2ccc(OC)cc2)cc1	none
Cc1[nH]nc(Nc2ccccc2)c1[N+](=O)[O-]	none
O=c1oc2ccc(Br)cc2cc1-c1nc2ccccc2o1	IDE cell inh 20.3 | IDE inh confirm 73.3 | HEK cytotox inactive
COc1ccccc1N1CCN(C(=O)c2cc(N3C(=O)C4C5CCC(C5)C4C3=O)ccc2Cl)CC1 (stereo not given)	IDE cell inh 31 | IDE inh confirm 21 | HEK cytotox inactive
CC(C)n1nnc2c(=O)oc3ccccc3c21	none
O=C(NCC1CCCO1)c1ccc([N+](=O)[O-])s1 (stereo not given)	none
Oc1[nH]c(N=C2N=c3ccccc3=N2)c2ccccc12	MEX-5 binding -38, IDE cell inh 26 | IDE inh confirm 20 | HEK cytotox 76
N#C/C(=C/c1ccc(N2CCCCC2)o1)C(=O)Nc1ccc(Cl)cc1	IDE cell inh 71.4 | IDE inh confirm 63.6 | HEK cytotox 33.7
CN1C(=O)N(C)c2ccc(Br)c3cccc1c23	none (no result: MCL1 BIM primary, IDE cell inh, Bcl-xL primary, GLD-1 RNA inh)
COc1ccc(NC(=O)c2cc3c(Cl)nc4ccccc4c3s2)cc1OC	IDE cell inh 19 | IDE inh confirm inactive | HEK cytotox inactive
CCOc1ccc(NC(=O)CSc2nc3[nH]ncc3c(=O)n2-c2ccccc2OC)cc1	IDE cell inh 61.9 | IDE inh confirm inactive | HEK cytotox inactive
COc1ccc(CNC(=O)N2CCN(c3cccc(C)c3C)CC2)cc1OC	IDE cell inh 17 | IDE inh confirm inactive | HEK cytotox inactive
N#Cc1cccc(NC(=O)CSc2sc3c(O)cc(=O)[nH]c3c2C#N)c1	none
N#C/C(=C/c1ccc(-c2ccc(S(N)(=O)=O)cc2)o1)c1nc2ccccc2s1	IDE cell inh 40, Bcl-xL primary 45 (no result: MEX-5 binding) | IDE inh confirm 78 | HEK cytotox 24
Cc1cc(C=C2C(=O)c3ccccc3C2=O)c(C)n1-c1ccc(Cl)cc1	MEX-5 binding inconclusive (no result: MCL1 BIM primary, IDE cell inh, Bcl-xL primary, GLD-1 RNA inh)
O=C1/C(=C/c2ccc(O)cc2)SC(=S)N1CC1CCCO1 (stereo not given)	IDE cell inh 87.3 | IDE inh confirm 166.8 | HEK cytotox inactive
CN1CCCN(S(=O)(=O)c2ccccc2)c2nc3ccccc3nc21	none (no result: MEX-5 binding, MCL1 BIM primary, IDE cell inh, Bcl-xL primary, GLD-1 RNA inh)
CCCN1C(=O)/C(=C/c2ccc(OCC(=O)OCC)cc2)NC1=S	none (no result: MCL1 BIM primary, IDE cell inh, Bcl-xL primary, GLD-1 RNA inh)
O=c1/c(=C\c2cc([N+](=O)[O-])cc([N+](=O)[O-])c2O)sc2nc3ccccc3n12	IDE cell inh 16.3 (no result: MEX-5 binding) | IDE inh confirm 19.6 | HEK cytotox inactive
O=C(N/N=C/C=C\c1ccccc1[N+](=O)[O-])c1cccs1	none
O=C(CSc1nnc(COc2ccc(Cl)cc2)o1)Nc1ccc(N2CCOCC2)cc1	none (no result: MEX-5 binding, MCL1 BIM primary, IDE cell inh, Bcl-xL primary, GLD-1 RNA inh)
N#C/C(=C\c1ccc(N2CCOCC2)o1)C(=O)Nc1ccc(O)cc1	MEX-5 binding inconclusive, IDE cell inh 58.6 (no result: IDE act) | IDE inh confirm 65.6 | HEK cytotox inactive
CSc1nc(NCCCO)c2c3c(sc2n1)CN(C)CC3	none
COc1ccc(NC(=O)/C(C#N)=C\c2ccc(N3CCOCC3)o2)cc1	MEX-5 binding inconclusive, IDE cell inh 126.1 | IDE inh confirm 144.6 | HEK cytotox inactive
COc1cccc(CN(C(=O)c2cc3ccccc3oc2=O)C2CCS(=O)(=O)C2)c1 (stereo not given)	none
COc1ccc2[nH]c3c(=O)n(/N=C/c4ccc(OC)c(CN5CCCC5)c4)c(C)nc3c2c1	IDE cell inh 17 | IDE inh confirm inactive | HEK cytotox inactive
CCc1sc(NC(=O)C(C)C)nc1-c1ccccc1	none
O=[N+]([O-])c1ccc(O)c2ncccc12	none
CCC(=O)Nc1ccc(C(=O)COC(=O)c2sc(C)nc2C)cc1	none (no result: MEX-5 binding, MCL1 BIM primary, IDE cell inh, Bcl-xL primary, GLD-1 RNA inh)
COc1cccc(Cn2cc(C(=O)NCCN(C)C)nn2)c1	none
CCN(CC)c1ccc(/C=C2\CCC(/C=N/NC(=O)c3ccc(=O)n(C)c3)=C2N2CCOCC2)cc1	IDE cell inh 24.6 | IDE inh confirm 57.3 | HEK cytotox inactive
COc1ccccc1C(=O)NCC(=O)N/N=C/c1cccc(Cl)c1	none
Cc1cc(/C=C2/C(=O)N(C)C(=S)N2C)ccc1N1CCCC1	IDE cell inh 26 | IDE inh confirm 51 | HEK cytotox inactive
CCCCCCc1cc2cc(/C(N)=N/NC(=O)c3ccncc3)c(=O)oc2cc1O	IDE cell inh 29 (no result: MEX-5 binding) | IDE inh confirm 97 | HEK cytotox inactive
CCS(=O)(=O)c1nn2c(N)c(/C=C3/C=CC(=O)C(OC)=C3)c(=O)nc2s1	IDE cell inh 23.6 | IDE inh confirm 157.3 | HEK cytotox inactive
